# According to PubChem BioAssay (NCI):
# About 83,000 compounds went through this panel and 20% of them were active in at least one assay; those are over-represented in the sample as a whole.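 For each line, cells grew in 96-well plates with the test compound present at a single concentration for 48 hours.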 Unmarked numbers belong to inactive results. Calls of active or inactive are those of the source. Rule for the calls: active = growth percent below 10; inactive = the rest.
# Assays:
# Experiment in all cases: NCI-60 one-dose screen, 48 h (100 = growth as untreated, 0 = no growth, -100 = all killed)
# SK-MEL-2 melanoma = conditions: 10 µM unless noted
# EKVX NSCLC = conditions: 10 µM unless noted
# SN12C renal = conditions: 10 µM unless noted
# UO-31 renal = conditions: 10 µM unless noted
# TK-10 renal = conditions: 10 µM unless noted
# ACHN renal = conditions: 10 µM unless noted
# CAKI-1 renal = conditions: 10 µM unless noted
# A498 renal = conditions: 10 µM unless noted
# CCRF-CEM leukemia = conditions: 10 µM unless noted
# MOLT-4 leukemia = conditions: 10 µM unless noted
# SR leukemia = conditions: 10 µM unless noted
# RPMI-8226 leukemia = conditions: 10 µM unless noted
# OVCAR-8 ovarian = conditions: 10 µM unless noted
# OVCAR-5 ovarian = conditions: 10 µM unless noted
# OVCAR-4 ovarian = conditions: 10 µM
# IGROV1 ovarian = conditions: 10 µM unless noted
# OVCAR-3 ovarian = conditions: 10 µM unless noted
# HS 578T breast = conditions: 10 µM unless noted
# NCI/ADR-RES ovarian = conditions: 10 µM unless noted
# SK-OV-3 ovarian = conditions: 10 µM unless noted
SMILES,growth (SK-MEL-2 melanoma),growth (EKVX NSCLC),growth (SN12C renal),growth (UO-31 renal),growth (TK-10 renal),growth (ACHN renal),growth (CAKI-1 renal),growth (A498 renal),growth (CCRF-CEM leukemia),growth (MOLT-4 leukemia),growth (SR leukemia),growth (RPMI-8226 leukemia),growth (OVCAR-8 ovarian),growth (OVCAR-5 ovarian),growth (OVCAR-4 ovarian),growth (IGROV1 ovarian),growth (OVCAR-3 ovarian),growth (HS 578T breast),growth (NCI/ADR-RES ovarian),growth (SK-OV-3 ovarian)
Cc1cc(N2CCCCCC2)nc(N2CCN(CC(=O)Nc3ccc4c(ccn4Cc4ccccc4)c3)CC2)n1,52.8%,56%,57.1%,27.7%,83.4%,55.1%,33.3%,8.99% (active),50.2%,41.1%,23.4%,43.9%,32.5%,74.4%,46.1%,49.9%,55.4%,47.2%,37.6%,
CCc1ccc(NC(=O)N[C@@H](Cc2cc(F)cc(F)c2)C(=O)N[C@@H]2C(=O)N3C[C@H](O)C[C@H]3C(=O)N3CCOC[C@H]3C(=O)N[C@@H](C)C(=O)N3C[C@H](C)C[C@H]3C(=O)O[C@H]2C)cc1,29%,79%,24.3%,78.7%,95.8%,103%,84.4%,38.6%,50.9%,43.3%,48.3%,17.2%,62.3%,46.3%,12.8%,49.4%,16.8%,41.2%,107%,
CNc1cc(C(=O)O)nc(NC)n1,103%,97.1%,95.1%,88.4%,99.2%,99.9%,98.4%,79.7%,100%,101%,107%,103%,101%,92.1%,97.6%,,,94.7%,99.4%,109%
Cc1cccc(C[C@H](NC(=O)Nc2ccc(Cl)cc2F)C(=O)N[C@@H]2C(=O)N3C[C@H](O)C[C@H]3C(=O)N3CCCC[C@H]3C(=O)N[C@@H](C)C(=O)N3C[C@H](C)C[C@H]3C(=O)O[C@H]2C)c1,0.151% (active),24.6%,9.57% (active),10.3%,29.2%,8.94% (active),8.12% (active),-4.82% (active),31%,14.7%,11%,6.39% (active),13.5%,6.86% (active),7.83% (active),9.47% (active),-26.4% (active),10.9%,89.9%,
CC[C@@H]1NC(=O)[C@@H]2CCCCN2C(=O)[C@@H]2CCCN2C(=O)[C@@H](NC(=O)[C@H](Cc2cc(F)cc(F)c2)NC(=O)Nc2ccc(C3CC3)cc2F)[C@H](C)OC(=O)[C@@H]2C[C@@H](C)CN2C1=O,9.64% (active),20.4%,12%,11.2%,34%,12.1%,9.54% (active),-5.62% (active),40.5%,17%,15.1%,12.8%,13.2%,-1.92% (active),7.84% (active),28.5%,6.44% (active),20.6%,14%,
Nc1cccc2c1C(=O)c1cccc(NC(=O)c3ccccc3)c1C2=O,33.4%,2.26% (active),47.1%,9.99% (active),32.1%,41.5%,12%,16.7%,12.6%,41%,15.1%,15.2%,34.4%,57.6%,53%,,-41.1% (active),,-31.1% (active),20.4%
CCCCN(CC)CC(CC)Nc1cc(OC)cc2cccnc12 (stereo unspecified),115%,128%,99.7%,102%,100%,104%,111%,112%,99.6%,111%,113%,105%,103%,103%,115%,,107%,,101%,127%
CNC(=O)c1cc(Oc2cccc3nc(NC(=O)Nc4cc(C(F)(F)F)cc(C(F)(F)F)c4)ccc23)ccn1,51%,26.7%,12.1%,11.7%,-25% (active),-25.8% (active),23.6%,-36% (active),73.3%,89.5%,47.9%,41.1%,37.2%,33.3%,-38.2% (active),51.4%,-15% (active),22.2%,49.5%,
Cc1ccc(C2=C/C(=C/c3ccc(Br)cc3)C(=O)N2CCc2ccc(S(N)(=O)=O)cc2)cc1,98.6%,92.8%,95.9%,61.8%,110%,97.7%,65%,78.5%,104%,82.1%,87.2%,96.1%,95.7%,97.2%,91.5%,85.5%,104%,93.4%,89.1%,
CCNC(=O)N1CCc2c(Cl)c3c(c(OC)c2[C@@H]1[C@H]1OCc2c1ccc(OC)c2OC)OCCO3,22.8%,48.7%,38.1%,34.2%,47.7%,31.5%,24.3%,-20.6% (active),12.3%,30.8%,18.3%,17.3%,30.7%,38.1%,57.6%,29.1%,-5.71% (active),14.5%,1.11% (active),
CC1=CC[C@@H]2C(C)(C)C(=O)CC[C@@]2(C)[C@@H]1COc1ccc2ccc(=O)oc2c1,77%,71.4%,76.1%,39%,82%,74.2%,47.3%,75.3%,61.9%,39.1%,77.9%,45.9%,51.1%,98%,23.1%,77.9%,72.5%,77.6%,28.4%,
CN(C)c1ccc(-c2ccc(-c3ccc(C(=N)N)cc3)s2)cc1,107%,85.9%,-50.1% (active),80.8%,-87.9% (active),-38.8% (active),96.6%,0.528% (active),-22.5% (active),2.73% (active),5.33% (active),-40% (active),57.6%,-55.2% (active),8.97% (active),-63.5% (active),-85.3% (active),104%,46.3%,
CCOC(=O)c1nn(C2CCCCO2)c2ccc(NC(=O)CSc3nc4ccccc4c(=O)[nH]3)cc12 (stereo unspecified),105%,102%,87%,79.6%,108%,93.6%,77.7%,69.7%,93.1%,103%,113%,101%,98.1%,115%,100%,101%,106%,51.6%,107%,
CC(C)(C)OC(=O)N1C=C/C(=C\Cn2cc(-c3ccccc3)nn2)CC1,64%,79.8%,73.7%,54.6%,98.6%,68.7%,67%,54.2%,2.78% (active),65.2%,57.9%,62.9%,74.9%,104%,18%,82.7%,86.6%,84.1%,76.9%,
Cc1ccc(NC(=O)N[C@@H](Cc2cc(F)cc(F)c2)C(=O)N[C@@H]2C(=O)N3CCC[C@H]3C(=O)N3CCCC[C@H]3C(=O)N[C@@H](C)C(=O)N3C[C@H](C)C[C@H]3C(=O)O[C@H]2C)cc1,35.2%,28.2%,18.1%,25.2%,47.6%,23.6%,13.7%,-1.49% (active),54.8%,30.9%,31.3%,20.1%,18.5%,34.6%,11.3%,45.9%,19.8%,35.6%,34.4%,
c1ccc(-c2nc(N3CCCNCC3)c3nc(-c4ccccc4)oc3n2)cc1,102%,62.8%,-22.5% (active),51.1%,-47.3% (active),-53.5% (active),40.1%,69.9%,12.7%,0.525% (active),0.248% (active),-15.7% (active),59.5%,87.9%,76.3%,-56% (active),-69.8% (active),83.6%,-11.8% (active),
